The values below come from publication PMC7862700, “An all-to-all approach to the identification of sequence-specific readers for epigenetic DNA modifications on cytosine”.

Common to all, as to assay: DAPPL (digital affinity profiling via proximity ligation, sequencing); 10 mM Tris-HCl pH 7.5, 50 mM NaCl, 1 mM DTT, 4% glycerol, room temperature, 30 min; GST-TFs on glutathione beads, 16-mer random dsDNA library, 0.1% formaldehyde crosslink after washing; high values mean tight binding
Common to all, as to details: protein: recombinant; tags: N-terminal GST; dsDNA, one strand shown

The target of one test is T1, ELK1 (Homo sapiens, UniProt P19419 1-428).
T1 sequence: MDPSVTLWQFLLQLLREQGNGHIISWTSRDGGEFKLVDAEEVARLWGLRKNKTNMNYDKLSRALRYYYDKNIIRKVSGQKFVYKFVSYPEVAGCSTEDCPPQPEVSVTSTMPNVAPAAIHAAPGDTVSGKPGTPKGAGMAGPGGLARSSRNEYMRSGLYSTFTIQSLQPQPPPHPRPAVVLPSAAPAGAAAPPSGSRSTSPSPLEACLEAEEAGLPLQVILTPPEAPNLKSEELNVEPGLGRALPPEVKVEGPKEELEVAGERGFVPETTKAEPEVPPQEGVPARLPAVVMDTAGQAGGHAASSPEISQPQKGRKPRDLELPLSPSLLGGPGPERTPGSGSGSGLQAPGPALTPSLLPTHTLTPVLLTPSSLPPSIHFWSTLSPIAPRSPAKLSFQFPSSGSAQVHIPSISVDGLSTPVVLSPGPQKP
In outline: (§1)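 GST fusions of human transcription factors were expressed in yeast and captured with glutathione beads. Once given DNA barcodes and pooled alongside a tag-only sample, they were incubated for 30 min at room temperature with 200 nmole of a random double-stranded 16-mer DNA library in Tris/NaCl/DTT/glycerol buffer, then washed, crosslinked (0.1% formaldehyde), proximity-ligated, PCR-amplified and sequenced on an Illumina NextSeq500. The binding signal of each hexamer is its read frequency for a factor divided by its frequency for the tag-only sample.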

In another test the target is T2, GABPA (Homo sapiens, UniProt Q06546 1-454).
T2 sequence: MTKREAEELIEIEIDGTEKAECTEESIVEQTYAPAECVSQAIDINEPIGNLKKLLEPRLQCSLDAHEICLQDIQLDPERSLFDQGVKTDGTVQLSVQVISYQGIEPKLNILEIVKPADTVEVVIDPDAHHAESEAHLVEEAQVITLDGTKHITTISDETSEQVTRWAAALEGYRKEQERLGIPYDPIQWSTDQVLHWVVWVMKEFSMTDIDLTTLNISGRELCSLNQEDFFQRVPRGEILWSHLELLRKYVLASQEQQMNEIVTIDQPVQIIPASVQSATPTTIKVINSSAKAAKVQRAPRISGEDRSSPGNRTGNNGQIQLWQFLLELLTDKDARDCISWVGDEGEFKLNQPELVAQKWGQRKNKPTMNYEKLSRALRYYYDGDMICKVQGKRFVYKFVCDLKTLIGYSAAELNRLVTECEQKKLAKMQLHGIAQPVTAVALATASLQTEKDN
In outline:
as §1

For another test, the target named is ELF1 (Homo sapiens, UniProt P32519 1-619). In outline: as §1
A further test concerns the target SPI1 (Homo sapiens, UniProt P17947 1-270). The procedure, abridged: as §1
A further test addresses SPIB (Homo sapiens, UniProt Q01892 1-262). In outline: as §1
A further test has as its target T3, FEV (Homo sapiens, UniProt Q99581 1-238).
T3 sequence: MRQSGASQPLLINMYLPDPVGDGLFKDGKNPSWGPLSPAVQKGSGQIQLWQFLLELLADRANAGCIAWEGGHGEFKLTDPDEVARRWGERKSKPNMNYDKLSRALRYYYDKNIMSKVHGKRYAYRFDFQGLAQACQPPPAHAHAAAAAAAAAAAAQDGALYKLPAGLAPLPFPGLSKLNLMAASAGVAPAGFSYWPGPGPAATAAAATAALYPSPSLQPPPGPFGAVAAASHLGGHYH
The procedure, abridged:
as §1

Another test concerns the target ETV5 (Homo sapiens, UniProt P41161 1-510). The procedure, abridged:
as §1

Another test deals with ELF4 (Homo sapiens, UniProt Q99607 1-663). The procedure, abridged: as §1
The next test addresses T4, ELK4 (Homo sapiens, UniProt P28324-2 1-405).
T4 sequence: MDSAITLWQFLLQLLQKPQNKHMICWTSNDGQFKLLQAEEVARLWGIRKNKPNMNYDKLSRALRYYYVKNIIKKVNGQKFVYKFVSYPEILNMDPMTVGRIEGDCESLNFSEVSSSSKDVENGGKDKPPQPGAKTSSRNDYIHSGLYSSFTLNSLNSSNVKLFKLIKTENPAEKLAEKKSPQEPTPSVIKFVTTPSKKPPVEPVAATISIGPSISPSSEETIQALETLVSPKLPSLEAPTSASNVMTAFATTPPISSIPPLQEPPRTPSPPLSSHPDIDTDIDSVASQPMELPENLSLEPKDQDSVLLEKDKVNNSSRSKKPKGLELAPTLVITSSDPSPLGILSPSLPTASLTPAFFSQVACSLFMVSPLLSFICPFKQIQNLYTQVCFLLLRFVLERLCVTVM
The procedure, abridged: as §1

Another test addresses ETV1 (Homo sapiens, UniProt P50549 1-477). The procedure, abridged:
as §1

A further test concerns the target T5, ERF (Homo sapiens, UniProt P50548 1-548).
T5 sequence: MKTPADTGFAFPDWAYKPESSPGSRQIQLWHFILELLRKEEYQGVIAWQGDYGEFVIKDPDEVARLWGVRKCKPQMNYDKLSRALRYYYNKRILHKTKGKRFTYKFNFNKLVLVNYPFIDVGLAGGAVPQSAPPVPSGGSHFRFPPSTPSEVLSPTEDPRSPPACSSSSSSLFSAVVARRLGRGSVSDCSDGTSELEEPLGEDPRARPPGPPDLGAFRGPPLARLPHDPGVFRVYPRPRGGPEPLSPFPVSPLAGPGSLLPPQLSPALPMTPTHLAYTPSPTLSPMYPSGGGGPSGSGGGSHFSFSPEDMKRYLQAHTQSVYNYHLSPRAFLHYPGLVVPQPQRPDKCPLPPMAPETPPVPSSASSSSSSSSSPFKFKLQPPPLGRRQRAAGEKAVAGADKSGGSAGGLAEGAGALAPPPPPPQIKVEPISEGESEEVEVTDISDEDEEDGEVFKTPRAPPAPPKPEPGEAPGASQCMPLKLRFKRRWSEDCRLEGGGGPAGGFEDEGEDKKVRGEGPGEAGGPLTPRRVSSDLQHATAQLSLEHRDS
In outline:
as §1

A further test concerns the target T6, ETV3L (Homo sapiens, UniProt Q6ZN32 1-361).
T6 sequence: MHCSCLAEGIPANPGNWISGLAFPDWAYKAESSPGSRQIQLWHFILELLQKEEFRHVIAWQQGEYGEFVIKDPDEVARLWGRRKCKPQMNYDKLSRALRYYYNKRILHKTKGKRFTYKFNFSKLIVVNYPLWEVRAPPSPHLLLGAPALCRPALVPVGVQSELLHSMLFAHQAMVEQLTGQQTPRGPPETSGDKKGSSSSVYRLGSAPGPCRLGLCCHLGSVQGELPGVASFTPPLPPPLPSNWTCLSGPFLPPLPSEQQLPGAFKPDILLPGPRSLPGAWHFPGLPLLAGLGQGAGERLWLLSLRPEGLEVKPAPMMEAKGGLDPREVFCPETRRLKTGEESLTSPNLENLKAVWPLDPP
The procedure, abridged:
as §1

The next test addresses T7, ETV7 (Homo sapiens, UniProt Q9Y603 1-341).
T7 sequence: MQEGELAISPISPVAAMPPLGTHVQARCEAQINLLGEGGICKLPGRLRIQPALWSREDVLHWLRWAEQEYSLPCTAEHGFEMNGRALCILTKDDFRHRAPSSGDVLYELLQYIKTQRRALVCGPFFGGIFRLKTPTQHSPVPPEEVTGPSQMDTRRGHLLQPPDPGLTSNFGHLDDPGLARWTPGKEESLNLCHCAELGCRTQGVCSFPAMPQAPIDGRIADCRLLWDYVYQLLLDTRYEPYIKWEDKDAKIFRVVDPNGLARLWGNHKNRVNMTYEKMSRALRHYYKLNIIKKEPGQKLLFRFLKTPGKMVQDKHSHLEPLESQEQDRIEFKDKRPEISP
The procedure, abridged:
as §1

The next test deals with T8, EHF (Homo sapiens, UniProt Q9NZC4 1-300).
T8 sequence: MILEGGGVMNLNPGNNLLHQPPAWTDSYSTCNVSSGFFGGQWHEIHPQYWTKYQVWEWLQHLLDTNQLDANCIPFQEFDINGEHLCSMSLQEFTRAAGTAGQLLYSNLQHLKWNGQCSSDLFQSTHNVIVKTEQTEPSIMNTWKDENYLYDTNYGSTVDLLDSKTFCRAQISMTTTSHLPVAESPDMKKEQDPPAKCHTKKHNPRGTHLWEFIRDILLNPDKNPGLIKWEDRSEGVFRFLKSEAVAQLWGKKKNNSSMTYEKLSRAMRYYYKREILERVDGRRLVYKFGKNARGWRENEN
In outline: as §1

The next test addresses T9, ETV3 (Homo sapiens, UniProt P41162-2 1-143).
T9 sequence: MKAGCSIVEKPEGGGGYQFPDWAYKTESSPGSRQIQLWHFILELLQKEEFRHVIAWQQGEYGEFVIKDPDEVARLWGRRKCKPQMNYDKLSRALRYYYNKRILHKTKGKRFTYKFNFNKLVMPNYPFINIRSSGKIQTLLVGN
The procedure, abridged: as §1

In a further test the target is ETV6 (Homo sapiens, UniProt P41212 1-452). In outline: as §1
Chain of ETV6 (P41212 whole entry): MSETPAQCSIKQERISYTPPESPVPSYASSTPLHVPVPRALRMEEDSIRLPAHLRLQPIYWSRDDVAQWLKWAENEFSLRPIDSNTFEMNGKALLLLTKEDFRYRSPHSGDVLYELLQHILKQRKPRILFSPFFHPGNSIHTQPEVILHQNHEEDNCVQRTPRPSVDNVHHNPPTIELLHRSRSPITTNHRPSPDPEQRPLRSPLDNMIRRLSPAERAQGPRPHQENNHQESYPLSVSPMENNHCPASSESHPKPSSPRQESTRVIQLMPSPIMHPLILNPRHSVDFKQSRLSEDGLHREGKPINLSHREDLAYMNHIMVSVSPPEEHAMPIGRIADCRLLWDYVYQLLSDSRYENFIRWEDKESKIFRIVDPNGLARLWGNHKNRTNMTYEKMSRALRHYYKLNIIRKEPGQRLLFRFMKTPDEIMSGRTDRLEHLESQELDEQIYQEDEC

Chain of ETV1 (P50549 whole entry): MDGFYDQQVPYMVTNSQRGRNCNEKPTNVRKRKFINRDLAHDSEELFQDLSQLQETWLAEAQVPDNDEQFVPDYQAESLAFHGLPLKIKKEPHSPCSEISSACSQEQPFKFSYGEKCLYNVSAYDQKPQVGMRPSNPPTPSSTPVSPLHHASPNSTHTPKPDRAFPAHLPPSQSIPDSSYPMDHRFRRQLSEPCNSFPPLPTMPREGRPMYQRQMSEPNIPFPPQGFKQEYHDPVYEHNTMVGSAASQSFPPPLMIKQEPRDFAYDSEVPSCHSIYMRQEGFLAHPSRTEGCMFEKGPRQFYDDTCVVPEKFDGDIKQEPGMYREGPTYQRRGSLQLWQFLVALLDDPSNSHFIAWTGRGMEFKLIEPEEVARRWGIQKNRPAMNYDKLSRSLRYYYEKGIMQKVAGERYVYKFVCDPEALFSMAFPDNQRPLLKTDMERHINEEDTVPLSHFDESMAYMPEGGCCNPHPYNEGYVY
Chain of SPIB (Q01892 whole entry): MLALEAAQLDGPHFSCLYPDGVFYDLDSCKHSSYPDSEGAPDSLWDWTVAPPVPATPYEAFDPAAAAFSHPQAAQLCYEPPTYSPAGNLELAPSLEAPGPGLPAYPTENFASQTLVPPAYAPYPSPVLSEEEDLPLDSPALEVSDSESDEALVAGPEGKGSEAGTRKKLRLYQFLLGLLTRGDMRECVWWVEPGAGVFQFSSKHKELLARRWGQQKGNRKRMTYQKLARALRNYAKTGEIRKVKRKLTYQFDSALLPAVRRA
Chain of ETV5 (P41161 whole entry): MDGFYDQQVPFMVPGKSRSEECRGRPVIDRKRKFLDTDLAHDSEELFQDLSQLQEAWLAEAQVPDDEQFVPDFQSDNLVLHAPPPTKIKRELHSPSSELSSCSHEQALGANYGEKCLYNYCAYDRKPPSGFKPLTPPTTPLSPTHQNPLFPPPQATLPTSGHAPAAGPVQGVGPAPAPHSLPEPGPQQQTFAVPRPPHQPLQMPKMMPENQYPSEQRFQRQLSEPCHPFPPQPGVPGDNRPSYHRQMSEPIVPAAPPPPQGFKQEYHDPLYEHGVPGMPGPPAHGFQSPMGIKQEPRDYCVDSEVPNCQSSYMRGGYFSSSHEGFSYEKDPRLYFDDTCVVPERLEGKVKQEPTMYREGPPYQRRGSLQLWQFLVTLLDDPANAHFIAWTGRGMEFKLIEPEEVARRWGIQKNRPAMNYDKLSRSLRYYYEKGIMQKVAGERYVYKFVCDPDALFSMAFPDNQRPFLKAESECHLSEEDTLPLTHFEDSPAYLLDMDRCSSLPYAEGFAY
Chain of ELF1 (P32519 whole entry): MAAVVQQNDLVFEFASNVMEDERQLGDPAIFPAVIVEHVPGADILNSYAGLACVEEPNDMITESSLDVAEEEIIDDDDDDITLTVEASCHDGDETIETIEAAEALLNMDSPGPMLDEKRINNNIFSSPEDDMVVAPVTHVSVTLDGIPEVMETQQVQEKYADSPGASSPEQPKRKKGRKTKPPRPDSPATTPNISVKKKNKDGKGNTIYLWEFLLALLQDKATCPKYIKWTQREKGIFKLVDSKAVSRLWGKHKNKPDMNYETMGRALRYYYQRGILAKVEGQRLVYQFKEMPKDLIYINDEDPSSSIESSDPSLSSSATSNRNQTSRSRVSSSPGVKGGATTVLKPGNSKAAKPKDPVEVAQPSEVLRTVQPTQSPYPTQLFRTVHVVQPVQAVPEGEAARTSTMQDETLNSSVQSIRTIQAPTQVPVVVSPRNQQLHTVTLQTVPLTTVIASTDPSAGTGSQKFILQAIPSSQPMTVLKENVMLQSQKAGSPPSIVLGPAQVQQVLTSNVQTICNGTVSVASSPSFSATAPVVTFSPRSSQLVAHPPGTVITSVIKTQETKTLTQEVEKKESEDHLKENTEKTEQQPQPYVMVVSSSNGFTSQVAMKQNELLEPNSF
Chain of ELF4 (Q99607 whole entry): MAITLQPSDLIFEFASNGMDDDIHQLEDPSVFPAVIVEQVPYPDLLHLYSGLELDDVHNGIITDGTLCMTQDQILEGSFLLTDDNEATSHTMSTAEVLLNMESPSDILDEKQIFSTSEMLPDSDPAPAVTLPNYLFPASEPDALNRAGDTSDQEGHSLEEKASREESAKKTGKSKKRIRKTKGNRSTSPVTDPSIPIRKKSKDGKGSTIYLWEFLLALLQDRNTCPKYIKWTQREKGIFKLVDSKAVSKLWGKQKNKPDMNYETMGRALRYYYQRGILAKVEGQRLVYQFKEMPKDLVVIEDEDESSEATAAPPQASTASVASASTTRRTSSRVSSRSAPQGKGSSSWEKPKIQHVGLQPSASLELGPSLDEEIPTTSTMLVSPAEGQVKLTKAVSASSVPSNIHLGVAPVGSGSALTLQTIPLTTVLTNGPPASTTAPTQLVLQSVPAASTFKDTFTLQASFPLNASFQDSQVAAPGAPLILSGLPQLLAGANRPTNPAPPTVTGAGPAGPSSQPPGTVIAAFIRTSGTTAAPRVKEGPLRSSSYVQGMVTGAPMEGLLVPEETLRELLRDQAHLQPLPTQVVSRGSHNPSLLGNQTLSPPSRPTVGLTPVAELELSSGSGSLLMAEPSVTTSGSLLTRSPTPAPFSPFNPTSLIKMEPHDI

Consider CAGCCT, for which the binding signal with ELK1 is 1.11 fold enrichment (6-mer frequency, TF over GST control); with GABPA, 1.09 fold enrichment (6-mer frequency, TF over GST control); with ELF1, 1.06 fold enrichment (6-mer frequency, TF over GST control); in the test with SPI1, 1.03 fold enrichment (6-mer frequency, TF over GST control); in the test with SPIB it was 1.09 fold enrichment (6-mer frequency, TF over GST control); in the test with FEV, 1.02 fold enrichment (6-mer frequency, TF over GST control). Further, the binding signal with ETV5 was 1.04 fold enrichment (6-mer frequency, TF over GST control); with ELF4, 1.12 fold enrichment (6-mer frequency, TF over GST control); in the test with ELK4, 1.01 fold enrichment (6-mer frequency, TF over GST control); with ETV1 it was 1.02 fold enrichment (6-mer frequency, TF over GST control); with ERF it was 1.1 fold enrichment (6-mer frequency, TF over GST control); in the test with ETV3L it was 1.02 fold enrichment (6-mer frequency, TF over GST control). Besides, the binding signal in the test with ETV7 is 1.13 fold enrichment (6-mer frequency, TF over GST control).
With CGTCCA, the binding signal is 1.04 fold enrichment (6-mer frequency, TF over GST control) with GABPA; 1.05 fold enrichment (6-mer frequency, TF over GST control) with ELF1; 1.02 fold enrichment (6-mer frequency, TF over GST control) with EHF; 1.03 fold enrichment (6-mer frequency, TF over GST control) with SPI1; 1 fold enrichment (6-mer frequency, TF over GST control) with SPIB; 1.02 fold enrichment (6-mer frequency, TF over GST control) with ETV5. The binding signal with ELK4 was 1 fold enrichment (6-mer frequency, TF over GST control); with ETV1, 1.08 fold enrichment (6-mer frequency, TF over GST control); in the test with ERF, 1.02 fold enrichment (6-mer frequency, TF over GST control); in the test with ETV3L, 1.13 fold enrichment (6-mer frequency, TF over GST control); with ETV3 it was 1.03 fold enrichment (6-mer frequency, TF over GST control); with ETV6, 1.04 fold enrichment (6-mer frequency, TF over GST control).
